In PMC7862700, “An all-to-all approach to the identification of sequence-specific readers for epigenetic DNA modifications on cytosine”:

Experiments:
Test in all cases: DAPPL (digital affinity profiling via proximity ligation, sequencing); 10 mM Tris-HCl pH 7.5, 50 mM NaCl, 1 mM DTT, 4% glycerol, room temperature, 30 min; GST-TFs on glutathione beads, 16-mer random dsDNA library, 0.1% formaldehyde crosslink after washing; high values mean tight binding
Details in all cases: protein: recombinant; tags: N-terminal GST; dsDNA, one strand shown
FLI1 = biological target: T1, FLI1 (Homo sapiens, UniProt Q01543 1-452)
T1 sequence: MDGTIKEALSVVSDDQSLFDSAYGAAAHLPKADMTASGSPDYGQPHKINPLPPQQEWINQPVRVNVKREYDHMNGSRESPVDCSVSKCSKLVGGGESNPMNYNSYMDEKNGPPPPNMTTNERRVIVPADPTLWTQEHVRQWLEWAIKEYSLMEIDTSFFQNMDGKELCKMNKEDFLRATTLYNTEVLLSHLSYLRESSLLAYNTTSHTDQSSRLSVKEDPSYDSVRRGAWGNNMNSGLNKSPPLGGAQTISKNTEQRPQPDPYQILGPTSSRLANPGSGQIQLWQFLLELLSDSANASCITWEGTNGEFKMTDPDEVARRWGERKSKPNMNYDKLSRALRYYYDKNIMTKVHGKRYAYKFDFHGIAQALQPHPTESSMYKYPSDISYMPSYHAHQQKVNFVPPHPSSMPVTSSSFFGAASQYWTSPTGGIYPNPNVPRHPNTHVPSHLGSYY
Summary of the method: (§1)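 Sequencing on an Illumina NextSeq500 followed washing, crosslinking with 0.1% formaldehyde, proximity ligation (BsaI/T4 ligase, 1 h, 37 °C) and PCR amplification of pools that had been incubated for 30 min at room temperature with 200 nmole of a random double-stranded 16-mer DNA library in Tris/NaCl/DTT/glycerol buffer. Each pool held DNA-barcoded human transcription factors, expressed in yeast as GST fusions and captured on glutathione beads, plus a tag-only sample. Binding signal is a hexamer's read frequency for a factor divided by its frequency in the tag-only sample.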

ELK1 = biological target: T2, ELK1 (Homo sapiens, UniProt P19419 1-428)
T2 sequence: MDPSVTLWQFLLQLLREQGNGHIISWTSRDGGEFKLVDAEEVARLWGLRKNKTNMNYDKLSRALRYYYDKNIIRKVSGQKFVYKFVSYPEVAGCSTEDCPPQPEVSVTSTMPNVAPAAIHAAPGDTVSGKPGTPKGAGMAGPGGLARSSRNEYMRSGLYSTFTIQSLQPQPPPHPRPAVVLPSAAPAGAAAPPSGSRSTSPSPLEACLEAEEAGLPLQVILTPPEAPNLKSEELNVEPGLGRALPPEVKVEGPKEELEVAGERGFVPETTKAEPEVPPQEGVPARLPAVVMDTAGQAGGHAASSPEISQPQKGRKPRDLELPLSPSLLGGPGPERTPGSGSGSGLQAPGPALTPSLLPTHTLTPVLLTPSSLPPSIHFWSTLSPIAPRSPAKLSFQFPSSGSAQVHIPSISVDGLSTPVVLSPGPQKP
Summary of the method: as §1

GABPA = biological target: T3, GABPA (Homo sapiens, UniProt Q06546 1-454)
T3 sequence: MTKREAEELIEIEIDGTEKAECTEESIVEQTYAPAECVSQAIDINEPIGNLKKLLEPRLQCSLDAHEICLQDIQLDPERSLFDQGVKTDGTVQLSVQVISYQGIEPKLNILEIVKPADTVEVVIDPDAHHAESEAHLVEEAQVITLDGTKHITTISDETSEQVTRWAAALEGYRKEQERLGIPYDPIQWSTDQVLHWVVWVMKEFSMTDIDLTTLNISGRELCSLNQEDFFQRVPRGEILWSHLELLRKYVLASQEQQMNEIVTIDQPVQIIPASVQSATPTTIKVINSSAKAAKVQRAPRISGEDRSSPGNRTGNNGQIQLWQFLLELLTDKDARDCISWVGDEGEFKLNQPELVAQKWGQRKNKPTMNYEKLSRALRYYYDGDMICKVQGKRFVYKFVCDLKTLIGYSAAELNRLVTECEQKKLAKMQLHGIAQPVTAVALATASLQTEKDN
Summary of the method: as §1

ERG = biological target: T4, ERG (Homo sapiens, UniProt P11308 1-479)
T4 sequence: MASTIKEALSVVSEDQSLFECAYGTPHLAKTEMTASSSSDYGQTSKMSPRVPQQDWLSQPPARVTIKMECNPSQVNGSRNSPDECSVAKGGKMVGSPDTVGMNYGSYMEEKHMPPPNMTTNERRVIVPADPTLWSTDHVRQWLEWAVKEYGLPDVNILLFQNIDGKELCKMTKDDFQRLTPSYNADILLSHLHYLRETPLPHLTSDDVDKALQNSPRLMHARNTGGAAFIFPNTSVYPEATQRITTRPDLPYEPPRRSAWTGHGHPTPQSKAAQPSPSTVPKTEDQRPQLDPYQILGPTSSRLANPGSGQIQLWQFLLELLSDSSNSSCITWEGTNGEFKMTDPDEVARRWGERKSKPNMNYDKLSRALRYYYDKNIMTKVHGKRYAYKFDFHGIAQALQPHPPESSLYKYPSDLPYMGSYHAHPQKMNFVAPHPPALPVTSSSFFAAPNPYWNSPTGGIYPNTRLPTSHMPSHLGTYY
Summary of the method: as §1

ELF1 = ELF1 (Homo sapiens, UniProt P32519 1-619)
Sequence of ELF1 (P32519 whole entry): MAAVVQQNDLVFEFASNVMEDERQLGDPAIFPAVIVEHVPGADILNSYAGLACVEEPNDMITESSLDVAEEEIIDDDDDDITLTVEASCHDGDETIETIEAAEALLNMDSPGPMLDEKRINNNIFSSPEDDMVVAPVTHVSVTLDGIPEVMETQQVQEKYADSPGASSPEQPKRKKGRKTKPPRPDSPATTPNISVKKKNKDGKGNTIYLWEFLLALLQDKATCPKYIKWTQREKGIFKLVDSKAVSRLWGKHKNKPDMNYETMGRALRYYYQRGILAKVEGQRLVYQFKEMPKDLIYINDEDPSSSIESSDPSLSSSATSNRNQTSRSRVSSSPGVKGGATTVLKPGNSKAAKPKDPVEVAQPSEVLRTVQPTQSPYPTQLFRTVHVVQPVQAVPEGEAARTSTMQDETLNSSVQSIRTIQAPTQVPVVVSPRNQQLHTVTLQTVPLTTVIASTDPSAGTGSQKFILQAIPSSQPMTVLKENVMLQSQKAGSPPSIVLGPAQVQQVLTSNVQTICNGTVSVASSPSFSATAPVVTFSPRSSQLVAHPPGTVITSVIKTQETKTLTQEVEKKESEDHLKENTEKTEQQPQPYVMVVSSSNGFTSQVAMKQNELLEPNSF
Summary of the method: as §1

EHF = biological target: T5, EHF (Homo sapiens, UniProt Q9NZC4 1-300)
T5 sequence: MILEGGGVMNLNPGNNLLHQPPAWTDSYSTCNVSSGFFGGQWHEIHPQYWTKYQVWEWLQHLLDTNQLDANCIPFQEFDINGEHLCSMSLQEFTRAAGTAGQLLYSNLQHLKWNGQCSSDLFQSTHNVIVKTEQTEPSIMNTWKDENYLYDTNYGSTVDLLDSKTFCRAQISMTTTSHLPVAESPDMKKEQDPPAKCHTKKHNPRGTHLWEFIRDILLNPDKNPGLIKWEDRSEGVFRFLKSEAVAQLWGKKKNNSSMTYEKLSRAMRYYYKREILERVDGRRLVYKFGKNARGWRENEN
Summary of the method: as §1

SPI1 = SPI1 (Homo sapiens, UniProt P17947 1-270)
Summary of the method: as §1

SPIB = SPIB (Homo sapiens, UniProt Q01892 1-262)
Sequence of SPIB (Q01892 whole entry): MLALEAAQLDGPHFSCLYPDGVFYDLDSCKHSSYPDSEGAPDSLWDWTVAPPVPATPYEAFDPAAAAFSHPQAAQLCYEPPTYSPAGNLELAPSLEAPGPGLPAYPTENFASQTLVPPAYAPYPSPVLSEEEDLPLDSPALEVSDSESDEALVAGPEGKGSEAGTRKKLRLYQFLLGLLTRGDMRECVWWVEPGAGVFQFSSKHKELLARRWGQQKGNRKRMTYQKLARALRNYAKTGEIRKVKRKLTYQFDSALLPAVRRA
Summary of the method: as §1

ELK3 = biological target: T6, ELK3 (Homo sapiens, UniProt P41970 1-407)
T6 sequence: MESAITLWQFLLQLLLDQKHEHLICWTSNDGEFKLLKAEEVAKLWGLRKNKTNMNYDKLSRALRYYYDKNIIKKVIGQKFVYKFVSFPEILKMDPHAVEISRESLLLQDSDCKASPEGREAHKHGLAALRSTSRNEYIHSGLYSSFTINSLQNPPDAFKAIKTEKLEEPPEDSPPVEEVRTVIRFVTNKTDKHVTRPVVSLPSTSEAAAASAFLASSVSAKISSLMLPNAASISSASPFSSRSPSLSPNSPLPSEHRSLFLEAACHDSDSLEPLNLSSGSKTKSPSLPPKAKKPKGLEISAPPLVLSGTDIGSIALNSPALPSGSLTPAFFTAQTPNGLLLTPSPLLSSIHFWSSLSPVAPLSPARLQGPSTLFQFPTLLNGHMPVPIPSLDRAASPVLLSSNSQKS
Summary of the method: as §1

Row | Sequence | binding signal (FLI1) | binding signal (ELK1) | binding signal (GABPA) | binding signal (ERG) | binding signal (ELF1) | binding signal (EHF) | binding signal (SPI1) | binding signal (SPIB) | binding signal (ELK3)
1 | CCACTA | 1.1 fold enrichment (6-mer frequency, TF over GST control) | 1.14 fold enrichment (6-mer frequency, TF over GST control) | 1.14 fold enrichment (6-mer frequency, TF over GST control) | 1.08 fold enrichment (6-mer frequency, TF over GST control) | 1.13 fold enrichment (6-mer frequency, TF over GST control) | 1.06 fold enrichment (6-mer frequency, TF over GST control) | 1.04 fold enrichment (6-mer frequency, TF over GST control) | 1.04 fold enrichment (6-mer frequency, TF over GST control) | 1.22 fold enrichment (6-mer frequency, TF over GST control)
2 | TTAATA | 1.28 fold enrichment (6-mer frequency, TF over GST control) | 1.23 fold enrichment (6-mer frequency, TF over GST control) | 1.18 fold enrichment (6-mer frequency, TF over GST control) | 1.16 fold enrichment (6-mer frequency, TF over GST control) | 1.16 fold enrichment (6-mer frequency, TF over GST control) | 1.23 fold enrichment (6-mer frequency, TF over GST control) | 1.09 fold enrichment (6-mer frequency, TF over GST control) | 1.22 fold enrichment (6-mer frequency, TF over GST control) | 1.29 fold enrichment (6-mer frequency, TF over GST control)
3 | TCTTTG | 1.18 fold enrichment (6-mer frequency, TF over GST control) | 1.18 fold enrichment (6-mer frequency, TF over GST control) | 1.2 fold enrichment (6-mer frequency, TF over GST control) | 1.25 fold enrichment (6-mer frequency, TF over GST control) | 1.25 fold enrichment (6-mer frequency, TF over GST control) | 1.21 fold enrichment (6-mer frequency, TF over GST control) | 1.21 fold enrichment (6-mer frequency, TF over GST control) | 1.05 fold enrichment (6-mer frequency, TF over GST control) | 1.31 fold enrichment (6-mer frequency, TF over GST control)
4 | TCCCAC | 1.31 fold enrichment (6-mer frequency, TF over GST control) | 1.42 fold enrichment (6-mer frequency, TF over GST control) | 1.36 fold enrichment (6-mer frequency, TF over GST control) | 1.37 fold enrichment (6-mer frequency, TF over GST control) | 1.47 fold enrichment (6-mer frequency, TF over GST control) | 1.38 fold enrichment (6-mer frequency, TF over GST control) | 1.34 fold enrichment (6-mer frequency, TF over GST control) | 1.26 fold enrichment (6-mer frequency, TF over GST control) | 1.27 fold enrichment (6-mer frequency, TF over GST control)
5 | TGCTTT | 1.13 fold enrichment (6-mer frequency, TF over GST control) | 1.12 fold enrichment (6-mer frequency, TF over GST control) | 1.12 fold enrichment (6-mer frequency, TF over GST control) | 1.02 fold enrichment (6-mer frequency, TF over GST control) | 1.1 fold enrichment (6-mer frequency, TF over GST control) | 1.04 fold enrichment (6-mer frequency, TF over GST control) | 1.14 fold enrichment (6-mer frequency, TF over GST control) | 1.08 fold enrichment (6-mer frequency, TF over GST control) | 1.1 fold enrichment (6-mer frequency, TF over GST control)
6 | CACTAA | 1.09 fold enrichment (6-mer frequency, TF over GST control) | 1.21 fold enrichment (6-mer frequency, TF over GST control) | 1.11 fold enrichment (6-mer frequency, TF over GST control) | 1.1 fold enrichment (6-mer frequency, TF over GST control) | 1.18 fold enrichment (6-mer frequency, TF over GST control) | 1.21 fold enrichment (6-mer frequency, TF over GST control) | 1.19 fold enrichment (6-mer frequency, TF over GST control) | 1.18 fold enrichment (6-mer frequency, TF over GST control) | 1.18 fold enrichment (6-mer frequency, TF over GST control)
7 | ATCTCC | 1.61 fold enrichment (6-mer frequency, TF over GST control) | 1.5 fold enrichment (6-mer frequency, TF over GST control) | 1.56 fold enrichment (6-mer frequency, TF over GST control) | 1.51 fold enrichment (6-mer frequency, TF over GST control) | 1.47 fold enrichment (6-mer frequency, TF over GST control) | 1.6 fold enrichment (6-mer frequency, TF over GST control) | 1.37 fold enrichment (6-mer frequency, TF over GST control) | 1.49 fold enrichment (6-mer frequency, TF over GST control) | 1.42 fold enrichment (6-mer frequency, TF over GST control)
